Source: PubChem BioAssay (NCATS)
Inconclusive results are not listed. A call without a number means that no potency is given here. Activity calls are given as the source filed them. Unless noted, calls come from the whole dose curve; as a rule, active = well fitted curve in the direction sought with a large enough effect; inconclusive = small, poorly fitted or top-dose-only effect, or another doubt; inactive = no such curve, though single readings can be large; an effect the other way counts as inactive or inconclusive.

Tests used:
[1] = qHTS for differential inhibitors of proliferation of Plasmodium falciparum line Dd2 (AID 1882); details: Potency: Plasmodium falciparum Dd2 proliferation inhibition; series mostly up to 28.7 µM; note: nearly all actives have a fitted effect of over 65% in size; note: potency is the fitted concentration of half-maximal effect
In short: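 SYBR Green I DNA fluorescence read-out, ex 485/em 535 nm. Signals were normalized to 0.29 uM artemisinin and DMSO wells, then corrected using vehicle-only plates flanking each stack. Parasite growth ran 72 h in erythrocytes before lysis.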

[2] = qHTS for differential inhibitors of proliferation of Plasmodium falciparum line W2 (AID 1883); details: Potency: Plasmodium falciparum W2 proliferation inhibition; series mostly up to 28.7 µM;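 note: parasites grown with compound for 72 h before lysis and staining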; note: potency is the fitted concentration of half-maximal effect
[3] = qHTS for differential inhibitors of proliferation of Plasmodium falciparum line HB3 (AID 1886); details: Potency: Plasmodium falciparum HB3 proliferation inhibition; series mostly up to 28.7 µM;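 note: parasites grown with compound for 72 h before SYBR Green readout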; note: potency is the fitted concentration of half-maximal effect
[4] = qHTS Assay for Modulators of Human Peripheral Myelin Protein 22 (PMP22) Expression/Activity (AID 1967; active = well fitted curve in the direction sought with a large enough effect in the signal ratio; the % refers to the signal ratio); details: Cell-based PMP22 reporter, dual-color luciferase ratio, 0% = compound-free control cells, mouse Pmp22 promoter in mouse Schwann cells; series mostly up to 115 µM
In short: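 Engineered MSC80 cells, Pmp22-promoter green and EF-alpha red luciferase reporters; 24h compound treatment at 37 °C. Concentration-response fits on green, red and ratio signals, each overlap-corrected, with %Activity normalized to untreated wells.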

[5] = biological target: Ferritin light chain (Equus caballus) (UniProt P02791); test: qHTS Validation Assay for Identification of Novel General Anesthetics (AID 2323); details: horse apoferritin, anesthetic-site fluorescent probe displacement; series mostly up to 76.9 µM
Ferritin light chain (Equus caballus), sequence (P02791 2-175 limits assumed): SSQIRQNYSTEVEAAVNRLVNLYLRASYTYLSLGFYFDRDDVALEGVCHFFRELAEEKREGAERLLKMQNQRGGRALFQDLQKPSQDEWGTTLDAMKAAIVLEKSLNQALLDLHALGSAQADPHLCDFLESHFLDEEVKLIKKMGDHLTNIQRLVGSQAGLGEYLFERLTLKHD
In short: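 Normalized fluorescence response, scaled between free 1-AMA and 1-AMA/apoferritin complex, fitted to a four-parameter Hill equation for concentration-effect values. Binding mix: 10 uM horse-spleen apoferritin, 50% saturated 1-AMA in PBS; read 380/535 nm after 10 min.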

[6] = biological target: ATP-dependent DNA helicase Q1 (Homo sapiens) (UniProt P46063); test: qHTS Validation Assay for Inhibitors of RecQ-Like Dna Helicase 1 (RECQ1) (AID 2353); details: recombinant RECQ1 helicase DNA unwinding assay; series mostly up to 25.6 µM; note: potency is the fitted concentration of half-maximal effect
ATP-dependent DNA helicase Q1 (Homo sapiens), sequence (P46063 whole entry, looked up): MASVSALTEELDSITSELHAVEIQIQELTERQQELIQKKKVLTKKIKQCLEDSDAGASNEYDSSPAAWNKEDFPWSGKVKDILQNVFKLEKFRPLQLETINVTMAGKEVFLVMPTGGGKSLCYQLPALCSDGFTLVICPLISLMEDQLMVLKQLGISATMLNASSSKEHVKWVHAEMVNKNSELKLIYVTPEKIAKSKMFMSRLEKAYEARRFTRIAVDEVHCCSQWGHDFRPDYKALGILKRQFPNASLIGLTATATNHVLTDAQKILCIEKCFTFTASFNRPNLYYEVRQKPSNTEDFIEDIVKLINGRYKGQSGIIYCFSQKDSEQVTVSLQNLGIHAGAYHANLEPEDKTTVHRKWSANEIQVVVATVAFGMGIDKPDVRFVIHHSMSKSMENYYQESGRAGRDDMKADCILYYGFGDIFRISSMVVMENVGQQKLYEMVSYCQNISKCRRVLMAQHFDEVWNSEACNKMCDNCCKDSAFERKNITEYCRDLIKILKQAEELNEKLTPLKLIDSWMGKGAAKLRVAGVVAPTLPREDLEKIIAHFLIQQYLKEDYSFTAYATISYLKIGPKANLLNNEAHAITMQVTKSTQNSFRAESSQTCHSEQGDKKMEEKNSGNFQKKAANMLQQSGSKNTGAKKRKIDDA
In short: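 50 nM RECQ1T1 preincubated 15 min with compound in Tris pH 8.0 buffer with MgCl2, DTT, Tween-20 and 2.5 ug/ml poly(dI-dC); started with 200 nM TAMRA/BHQ-2 forked duplex and 2 mM ATP. Unwinding read as fluorescence (525/598 nm), two reads 2 h apart.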

[7] = Cytometric Cell-Based qHTS for Inhibitors of the mTORC1 Signaling Pathway in MEF (Tsc2-/-, p53-/-) Cells (AID 2660); details: mTORC1 pathway cytometry; series mostly up to 38.3 µM;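 note: Tsc2 and p53 null MEFs carrying empty vector with compound for 24 h; percent of cells above a phospho-rpS6 to PI ratio cutoff in each well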
In short: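 Cells are plated, treated with compound for 24 hrs at 37 degree Celsius, then fixed, blocked and immunostained for phospho-rpS6 Ser235/236. Propidium iodide counterstain follows. Per-well % positive cells is derived from the PI-normalized phospho-S6 signal.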

[8] = High Content Imaging Cell-Based qHTS for Inhibitors of the mTORC1 Signaling Pathway in MEF (Tsc2-/-, p53-/-) Cells (AID 2666); details: series mostly up to 38.3 µM;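 note: percent of cells scored positive for phospho-rpS6 Ser235/236 immunostaining by imaging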
In short: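 Cells were plated, dosed with compound after 24 hrs, and incubated another 24 hrs at 37 degree Celsius. Fixed cells were immunostained for phospho-rpS6 Ser235/236 and counterstained, and the normalized signal was scored as % active cells against rapamycin and DMSO controls.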

[9] = biological target: RecQ-like DNA helicase BLM (Homo sapiens) (UniProt P54132); test: qHTS Validation Assay for Inhibitors of Bloom's syndrome helicase (BLM) (AID 2364); details: BLM helicase DNA unwinding, fluorescence, in vitro; series mostly up to 57.1 µM
RecQ-like DNA helicase BLM (Homo sapiens), sequence (P54132 whole entry, looked up): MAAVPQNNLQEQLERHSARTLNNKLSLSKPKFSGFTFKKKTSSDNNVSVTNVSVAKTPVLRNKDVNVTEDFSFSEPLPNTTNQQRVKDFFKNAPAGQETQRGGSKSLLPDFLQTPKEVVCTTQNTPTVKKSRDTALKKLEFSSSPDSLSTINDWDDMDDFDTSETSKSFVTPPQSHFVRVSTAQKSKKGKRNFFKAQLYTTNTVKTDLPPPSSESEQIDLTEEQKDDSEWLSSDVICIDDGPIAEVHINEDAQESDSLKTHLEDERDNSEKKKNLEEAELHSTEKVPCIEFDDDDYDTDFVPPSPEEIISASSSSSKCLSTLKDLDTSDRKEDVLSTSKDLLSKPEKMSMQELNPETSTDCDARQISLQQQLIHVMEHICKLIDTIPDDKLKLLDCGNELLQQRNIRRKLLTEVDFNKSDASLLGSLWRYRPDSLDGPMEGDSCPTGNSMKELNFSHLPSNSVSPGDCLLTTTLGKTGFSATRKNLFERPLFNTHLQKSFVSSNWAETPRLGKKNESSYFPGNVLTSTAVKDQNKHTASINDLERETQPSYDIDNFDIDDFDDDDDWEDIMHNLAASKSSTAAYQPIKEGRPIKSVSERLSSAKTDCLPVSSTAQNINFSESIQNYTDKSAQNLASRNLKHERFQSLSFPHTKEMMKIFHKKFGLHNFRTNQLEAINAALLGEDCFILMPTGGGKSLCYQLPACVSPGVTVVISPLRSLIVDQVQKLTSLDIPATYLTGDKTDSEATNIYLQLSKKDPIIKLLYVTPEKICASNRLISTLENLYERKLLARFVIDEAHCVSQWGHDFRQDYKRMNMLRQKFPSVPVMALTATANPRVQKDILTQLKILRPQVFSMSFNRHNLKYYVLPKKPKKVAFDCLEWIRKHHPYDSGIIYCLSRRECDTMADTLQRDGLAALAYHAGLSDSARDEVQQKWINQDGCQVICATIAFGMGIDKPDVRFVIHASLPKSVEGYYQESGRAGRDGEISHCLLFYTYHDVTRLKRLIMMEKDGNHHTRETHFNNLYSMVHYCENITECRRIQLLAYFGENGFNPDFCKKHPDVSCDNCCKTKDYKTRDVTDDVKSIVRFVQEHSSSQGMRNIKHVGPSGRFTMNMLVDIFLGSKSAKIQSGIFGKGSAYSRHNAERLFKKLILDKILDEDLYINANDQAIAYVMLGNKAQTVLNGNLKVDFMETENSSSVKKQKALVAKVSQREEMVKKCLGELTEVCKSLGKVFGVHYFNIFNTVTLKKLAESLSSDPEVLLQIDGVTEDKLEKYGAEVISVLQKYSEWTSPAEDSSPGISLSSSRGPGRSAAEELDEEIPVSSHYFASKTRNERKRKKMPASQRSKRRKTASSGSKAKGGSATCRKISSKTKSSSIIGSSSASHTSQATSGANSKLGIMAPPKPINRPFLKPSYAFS
In short: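 Forked 20-bp duplex substrate (200 nM, TAMRA/BHQ-2) plus 2 mM ATP added after 15 min compound preincubation with 50 nM enzyme, pH 8.0, poly(dI-dC) 2.5 ug/ml. Strand separation followed by fluorescence (525/598 nm) over 2 h, normalized to enzyme-free and DMSO controls.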

For CCCCCN(CCCCC)C(=O)C(CCC(=O)O)NC(=O)c1ccc(Cl)c(Cl)c1 (centres undefined), the Potency [1] was “inactive”, the Potency [2] was “inactive” and the Potency [3] was “inactive”. The outcome [4] was “inactive”, the outcome [5] was “inactive” and the Potency [6] was “inactive”. For the same compound, the outcome [7] was “inactive” and the Potency [8] was “inactive”.
With CC(C)NNC(=O)c1ccncc1 the Potency [1] was “inactive”, the Potency [2] was “inactive” and the Potency [3] was “inactive”. For the same compound, the outcome [5] was “inactive”, the Potency [6] was “inactive” and the Potency [9] was “inactive”. The outcome [7] was “inactive” and the Potency [8] was “inactive”.
With Cc1nc2sccn2c(=O)c1CCN1CCC(=C(c2ccc(F)cc2)c2ccc(F)cc2)CC1 the Potency [1] was 7.94 µM (active), the Potency [2] was 10 µM (active) and the Potency [3] was 11.2 µM (active). For the same compound, the outcome [5] was “inactive”, the Potency [6] was “inactive” and the outcome [7] was “inactive”. For the same compound, the Potency [8] was “inactive”.
For NC/C=C/C(=O)O, the Potency [1] was “inactive”, the Potency [2] was “inactive” and the Potency [3] was “inactive”. For the same compound, the outcome [5] was “inactive”, the Potency [6] was “inactive” and the outcome [7] was “inactive”. The Potency [8] was “inactive”.
For CCN1CCc2nc(N)oc2CC1, the Potency [1] was “inactive”, the Potency [2] was “inactive” and the Potency [3] was “inactive”. For the same compound, the outcome [5] was “inactive”, the Potency [6] was “inactive” and the outcome [7] was “inactive”. For the same compound, the Potency [8] was “inactive”.
With NS(=O)(=O)c1cc2c(cc1Cl)NC(C1CC3C=CC1C3)NS2(=O)=O (centres undefined) the Potency [1] was “inactive”, the Potency [2] was “inactive” and the Potency [3] was “inactive”. The outcome [4] was “inactive”, the Potency [6] was 11.2 µM (active) and the outcome [7] was “inactive”. For the same compound, the Potency [8] was “inactive”.
For CN(C)CCCN1c2ccccc2Sc2ccc(C(F)(F)F)cc21, the Potency [1] was 11.2 µM (active), the Potency [2] was 7.08 µM (active) and the Potency [3] was 10 µM (active). The outcome [5] was “inactive”, the Potency [6] was “inactive” and the outcome [7] was “inactive”. For the same compound, the Potency [8] was “inactive”.
In the case of CN(C)C(=O)Oc1ccc[n+](C)c1, the Potency [1] is reported as “inactive”, the Potency [2] is reported as “inactive” and the Potency [3] is reported as “inactive”. The outcome [5] was “inactive”, the Potency [6] was “inactive” and the Potency [9] was “inactive”. For the same compound, the outcome [7] was “inactive” and the Potency [8] was “inactive”.
For O=c1[nH]c(=O)n([C@H]2C[C@H](O)[C@@H](CO)O2)cc1Br, the Potency [1] was “inactive”, the Potency [2] was “inactive” and the Potency [3] was “inactive”. The outcome [5] was “inactive”, the Potency [6] was “inactive” and the Potency [9] was “inactive”. For the same compound, the outcome [7] was “inactive” and the Potency [8] was “inactive”.
For O=C(O)CCCCCCCC(=O)O, the Potency [1] was “inactive”, the Potency [2] was “inactive” and the Potency [3] was “inactive”. For the same compound, the outcome [5] was “inactive”, the Potency [6] was “inactive” and the Potency [9] was “inactive”. For the same compound, the outcome [7] was “inactive” and the Potency [8] was “inactive”.
For CCCCNC(=O)NS(=O)(=O)c1ccc(C)cc1, the Potency [1] was “inactive”, the Potency [2] was “inactive” and the Potency [3] was “inactive”. The outcome [4] was “inactive”, the outcome [5] was “inactive” and the Potency [6] was “inactive”. The Potency [9] was “inactive”, the outcome [7] was “inactive” and the Potency [8] was “inactive”.
With CCCN(CCC)C(=O)C(CCC(=O)O)NC(=O)c1ccccc1 (centres undefined) the Potency [1] was “inactive”, the Potency [2] was “inactive” and the Potency [3] was “inactive”. For the same compound, the outcome [5] was “inactive”, the Potency [6] was “inactive” and the Potency [9] was “inactive”. The outcome [7] was “inactive” and the Potency [8] was “inactive”.
For OCCN1CCN(CC/C=C2/c3ccccc3Sc3ccc(C(F)(F)F)cc32)CC1, the Potency [1] was 7.94 µM (active), the Potency [2] was 1.58 µM (active) and the Potency [3] was 5.01 µM (active). For the same compound, the outcome [5] was “inactive”, the Potency [6] was “inactive” and the Potency [9] was “inactive”.
With COc1ccc(CCN(C)CCCC(C#N)(c2cc(OC)c(OC)c(OC)c2)C(C)C)cc1OC (centres undefined) the Potency [1] was 3.55 µM (active), the Potency [2] was 2.24 µM (active) and the Potency [3] was 2.82 µM (active). The outcome [5] was “inactive”, the Potency [6] was “inactive” and the Potency [9] was “inactive”. For the same compound, the outcome [7] was “inactive” and the Potency [8] was “inactive”.
In the case of CNC1(C)C2CCC(C2)C1(C)C (centres undefined), the Potency [1] is reported as “inactive”, the Potency [2] is reported as 8.91 µM (active) and the Potency [3] is reported as “inactive”. For the same compound, the outcome [5] was “inactive”, the Potency [6] was “inactive” and the Potency [9] was “inactive”. The outcome [7] was “inactive” and the Potency [8] was “inactive”.
With CN(C)C(=O)Oc1cccc([N+](C)(C)C)c1 the Potency [1] was “inactive”, the Potency [2] was “inactive” and the Potency [3] was “inactive”. For the same compound, the outcome [5] was “inactive”, the Potency [6] was “inactive” and the Potency [9] was “inactive”. The outcome [7] was “inactive” and the Potency [8] was “inactive”.
In the case of COC(=O)[C@H]1[C@H]2C[C@@H]3c4[nH]c5cc(OC)ccc5c4CCN3C[C@H]2C[C@@H](OC(=O)c2cc(OC)c(OC)c(OC)c2)[C@@H]1OC, the Potency [1] is reported as 2.24 µM (active), the Potency [2] is reported as 0.891 µM (active) and the Potency [3] is reported as 1.26 µM (active). For the same compound, the outcome [5] was “inactive”, the Potency [6] was “inactive” and the outcome [7] was “inactive”. The Potency [8] was “inactive”.
With CC(=O)OC(C)C[N+](C)(C)C (centres undefined) the Potency [1] was “inactive”, the Potency [2] was “inactive” and the Potency [3] was “inactive”. The outcome [4] was “inactive”, the outcome [5] was “inactive” and the Potency [6] was “inactive”. For the same compound, the outcome [7] was “inactive” and the Potency [8] was “inactive”.
With CC(=O)OCC1=C(C(=O)O)N2C(=O)[C@@H](NC(=O)Cc3cccs3)[C@H]2SC1 the Potency [1] was “inactive”, the Potency [2] was “inactive” and the Potency [3] was “inactive”. The outcome [4] was “inactive”, the outcome [5] was “inactive” and the Potency [6] was “inactive”. For the same compound, the outcome [7] was “inactive” and the Potency [8] was “inactive”.
For CCN(CC)CC(=O)Nc1c(C)cccc1C, the Potency [1] was “inactive”, the Potency [2] was 14.1 µM (active) and the Potency [3] was “inactive”. For the same compound, the outcome [4] was “inactive”, the outcome [5] was “inactive” and the Potency [6] was “inactive”. The outcome [7] was “inactive” and the Potency [8] was “inactive”.
In the case of O=C1NCN(c2ccccc2)C12CCN(CCCC(c1ccc(F)cc1)c1ccc(F)cc1)CC2, the Potency [1] is reported as 8.91 µM (active), the Potency [2] is reported as 2.82 µM (active) and the Potency [3] is reported as 7.08 µM (active). For the same compound, the outcome [5] was “inactive” and the Potency [6] was “inactive”.
For CN(C)CCOC(=O)COc1ccc(Cl)cc1, the Potency [1] was “inactive”, the Potency [2] was “inactive” and the Potency [3] was “inactive”. The outcome [5] was “inactive”, the Potency [6] was “inactive” and the outcome [7] was “inactive”. The Potency [8] was “inactive”.
With C=CCc1ccccc1OCC(O)CNC(C)C (centres undefined) the Potency [1] was 8.91 µM (active), the Potency [2] was 2.24 µM (active) and the Potency [3] was 11.2 µM (active). The outcome [5] was “inactive”, the Potency [6] was “inactive” and the Potency [9] was “inactive”. For the same compound, the outcome [7] was “inactive” and the Potency [8] was “inactive”.
In the case of COc1cc(C(=O)OCCCN2CCCN(CCCOC(=O)c3cc(OC)c(OC)c(OC)c3)CC2)cc(OC)c1OC, the Potency [1] is reported as 7.08 µM (active), the Potency [2] is reported as 3.55 µM (active) and the Potency [3] is reported as 8.91 µM (active). The outcome [5] was “inactive”, the Potency [6] was “inactive” and the Potency [9] was “inactive”. The outcome [7] was “inactive” and the Potency [8] was “inactive”.
For CC(C)NCC(O)c1cc(O)cc(O)c1 (centres undefined), the Potency [1] was “inactive”, the Potency [2] was “inactive” and the Potency [3] was “inactive”. The outcome [4] was “inactive”, the outcome [5] was “inactive” and the Potency [6] was “inactive”. The outcome [7] was “inactive” and the Potency [8] was “inactive”.
